In ChEMBL document CHEMBL1961873, “Compounds: GSK PKIS; Assays: Nanosyn kinase panel” (2012):
Values joined by “and” are separate entries in the source; they are usually repeats but may differ in a detail not shown here. Equal entries are not always repeated.

Key:
[1] = target: Serine/threonine-protein kinase pim-2 (Homo sapiens) (UniProt Q9P1W9); conditions: at 1 µM;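 also: each value is a mean of the inhibition measurements against the kinase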
[2] = target: Serine/threonine-protein kinase pim-3 (Homo sapiens) (UniProt Q86V86); conditions: at 0.1 µM
[3] = target: Serine/threonine-protein kinase pim-3 (Homo sapiens) (UniProt Q86V86); conditions: at 1 µM
[4] = target: T1, MAP kinase-activated protein kinase 5 (Homo sapiens) (UniProt Q8IW41); conditions: at 0.1 µM
T1 sequence (whole entry): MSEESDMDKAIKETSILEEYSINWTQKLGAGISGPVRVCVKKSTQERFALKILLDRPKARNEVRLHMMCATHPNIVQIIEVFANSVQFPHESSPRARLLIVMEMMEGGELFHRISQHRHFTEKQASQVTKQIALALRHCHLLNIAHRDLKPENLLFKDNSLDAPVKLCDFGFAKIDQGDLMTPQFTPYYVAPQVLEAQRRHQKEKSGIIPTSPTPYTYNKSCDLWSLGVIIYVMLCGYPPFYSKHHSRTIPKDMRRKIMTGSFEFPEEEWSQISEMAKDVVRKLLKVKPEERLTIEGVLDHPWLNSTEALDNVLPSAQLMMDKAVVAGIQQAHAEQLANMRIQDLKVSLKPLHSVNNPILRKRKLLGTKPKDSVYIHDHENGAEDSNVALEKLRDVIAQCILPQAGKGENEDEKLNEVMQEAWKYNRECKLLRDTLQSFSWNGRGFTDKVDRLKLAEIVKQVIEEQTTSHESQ

[5] = target: T1, MAP kinase-activated protein kinase 5 (Homo sapiens); conditions: at 1 µM
[6] = target: Serine/threonine-protein kinase SIK1 (Homo sapiens) (UniProt P57059); conditions: at 0.1 µM
Sequence of Serine/threonine-protein kinase SIK1 (Homo sapiens) (P57059 whole entry): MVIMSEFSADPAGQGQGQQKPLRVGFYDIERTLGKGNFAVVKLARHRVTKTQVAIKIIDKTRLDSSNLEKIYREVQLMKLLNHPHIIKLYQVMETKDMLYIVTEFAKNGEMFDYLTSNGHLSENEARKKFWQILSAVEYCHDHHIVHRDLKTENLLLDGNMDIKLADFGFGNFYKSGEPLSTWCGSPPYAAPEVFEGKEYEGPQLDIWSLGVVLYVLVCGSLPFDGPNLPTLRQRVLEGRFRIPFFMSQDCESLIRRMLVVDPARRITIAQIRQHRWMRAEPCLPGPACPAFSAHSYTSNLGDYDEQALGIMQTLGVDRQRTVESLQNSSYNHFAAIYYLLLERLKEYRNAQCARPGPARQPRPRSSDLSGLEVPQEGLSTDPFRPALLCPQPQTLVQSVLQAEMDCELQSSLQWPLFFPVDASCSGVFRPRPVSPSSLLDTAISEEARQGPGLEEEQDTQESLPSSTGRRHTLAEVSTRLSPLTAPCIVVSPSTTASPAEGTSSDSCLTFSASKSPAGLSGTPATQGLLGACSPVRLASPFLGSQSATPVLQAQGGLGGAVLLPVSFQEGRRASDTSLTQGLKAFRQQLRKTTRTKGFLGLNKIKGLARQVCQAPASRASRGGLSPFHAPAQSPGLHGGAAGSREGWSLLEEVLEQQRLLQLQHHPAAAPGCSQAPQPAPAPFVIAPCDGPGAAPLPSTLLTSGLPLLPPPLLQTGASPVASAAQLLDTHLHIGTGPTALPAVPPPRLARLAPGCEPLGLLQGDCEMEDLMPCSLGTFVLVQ

[7] = target: Serine/threonine-protein kinase SIK1 (Homo sapiens) (UniProt P57059); conditions: at 1 µM
[8] = target: Serine/threonine-protein kinase SIK2 (Homo sapiens) (UniProt Q9H0K1); conditions: at 0.1 µM
Sequence of Serine/threonine-protein kinase SIK2 (Homo sapiens) (Q9H0K1 whole entry, looked up): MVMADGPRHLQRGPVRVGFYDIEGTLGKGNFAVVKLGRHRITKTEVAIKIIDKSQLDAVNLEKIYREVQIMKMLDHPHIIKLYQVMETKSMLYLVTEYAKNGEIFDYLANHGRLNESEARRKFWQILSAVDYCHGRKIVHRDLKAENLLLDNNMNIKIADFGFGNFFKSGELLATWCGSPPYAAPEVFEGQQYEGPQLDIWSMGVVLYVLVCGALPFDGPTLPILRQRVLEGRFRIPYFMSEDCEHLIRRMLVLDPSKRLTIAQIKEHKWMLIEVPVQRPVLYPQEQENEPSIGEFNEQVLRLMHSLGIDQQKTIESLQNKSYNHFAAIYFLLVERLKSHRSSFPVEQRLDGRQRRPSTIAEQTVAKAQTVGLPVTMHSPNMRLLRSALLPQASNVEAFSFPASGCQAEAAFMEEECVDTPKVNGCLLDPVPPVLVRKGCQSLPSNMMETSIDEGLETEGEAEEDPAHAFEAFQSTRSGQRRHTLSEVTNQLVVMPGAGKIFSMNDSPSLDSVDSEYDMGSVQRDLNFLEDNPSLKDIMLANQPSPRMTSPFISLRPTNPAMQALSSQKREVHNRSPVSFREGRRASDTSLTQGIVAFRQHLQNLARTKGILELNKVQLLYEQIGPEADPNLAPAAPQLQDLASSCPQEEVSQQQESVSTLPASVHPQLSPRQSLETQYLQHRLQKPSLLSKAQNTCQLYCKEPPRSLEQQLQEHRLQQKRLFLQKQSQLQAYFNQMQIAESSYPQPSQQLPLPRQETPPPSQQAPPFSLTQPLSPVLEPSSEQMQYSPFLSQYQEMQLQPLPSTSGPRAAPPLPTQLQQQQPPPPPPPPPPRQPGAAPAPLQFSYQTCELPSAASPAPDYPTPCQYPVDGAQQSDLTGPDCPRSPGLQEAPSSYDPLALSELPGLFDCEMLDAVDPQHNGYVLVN

[9] = target: Serine/threonine-protein kinase SIK2 (Homo sapiens) (UniProt Q9H0K1); conditions: at 1 µM
[10] = target: T2, Serine/threonine-protein kinase TBK1 (Homo sapiens) (UniProt Q9UHD2); conditions: at 0.1 µM
T2 sequence (whole entry): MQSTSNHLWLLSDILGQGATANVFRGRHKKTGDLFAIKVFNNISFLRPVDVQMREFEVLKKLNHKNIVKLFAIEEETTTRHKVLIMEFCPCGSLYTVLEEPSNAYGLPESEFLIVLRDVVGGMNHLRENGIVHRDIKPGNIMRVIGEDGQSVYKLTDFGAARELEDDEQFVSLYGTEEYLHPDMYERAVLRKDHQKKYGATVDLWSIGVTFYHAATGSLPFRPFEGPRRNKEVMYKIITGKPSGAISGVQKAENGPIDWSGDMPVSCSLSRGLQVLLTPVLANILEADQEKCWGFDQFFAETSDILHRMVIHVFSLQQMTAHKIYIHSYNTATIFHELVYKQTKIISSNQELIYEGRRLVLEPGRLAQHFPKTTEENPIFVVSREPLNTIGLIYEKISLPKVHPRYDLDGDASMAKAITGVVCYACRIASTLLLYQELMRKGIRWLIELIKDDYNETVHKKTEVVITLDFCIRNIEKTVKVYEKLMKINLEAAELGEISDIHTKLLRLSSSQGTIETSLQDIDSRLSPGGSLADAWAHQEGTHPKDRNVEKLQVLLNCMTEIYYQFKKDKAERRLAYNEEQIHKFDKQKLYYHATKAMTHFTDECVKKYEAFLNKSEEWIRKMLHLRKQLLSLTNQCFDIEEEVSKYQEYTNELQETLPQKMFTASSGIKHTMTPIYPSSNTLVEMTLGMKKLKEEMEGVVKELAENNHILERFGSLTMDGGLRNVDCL

[11] = target: T2, Serine/threonine-protein kinase TBK1 (Homo sapiens); conditions: at 1 µM
[12] = target: T3, Testis-specific serine/threonine-protein kinase 1 (Homo sapiens) (UniProt Q9BXA7); conditions: at 0.1 µM
T3 sequence (whole entry): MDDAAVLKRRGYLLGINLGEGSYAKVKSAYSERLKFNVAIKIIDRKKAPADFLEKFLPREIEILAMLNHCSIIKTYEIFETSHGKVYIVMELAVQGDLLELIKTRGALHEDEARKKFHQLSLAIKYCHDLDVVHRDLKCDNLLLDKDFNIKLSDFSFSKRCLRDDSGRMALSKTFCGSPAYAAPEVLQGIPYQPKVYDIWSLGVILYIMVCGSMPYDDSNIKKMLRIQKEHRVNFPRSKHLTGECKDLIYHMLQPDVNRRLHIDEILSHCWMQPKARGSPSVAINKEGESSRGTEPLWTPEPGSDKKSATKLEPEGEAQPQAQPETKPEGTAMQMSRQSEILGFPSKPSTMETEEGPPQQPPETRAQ

[13] = target: T3, Testis-specific serine/threonine-protein kinase 1 (Homo sapiens); conditions: at 1 µM
[14] = target: T4, Testis-specific serine/threonine-protein kinase 2 (Homo sapiens) (UniProt Q96PF2); conditions: at 0.1 µM
T4 sequence (whole entry): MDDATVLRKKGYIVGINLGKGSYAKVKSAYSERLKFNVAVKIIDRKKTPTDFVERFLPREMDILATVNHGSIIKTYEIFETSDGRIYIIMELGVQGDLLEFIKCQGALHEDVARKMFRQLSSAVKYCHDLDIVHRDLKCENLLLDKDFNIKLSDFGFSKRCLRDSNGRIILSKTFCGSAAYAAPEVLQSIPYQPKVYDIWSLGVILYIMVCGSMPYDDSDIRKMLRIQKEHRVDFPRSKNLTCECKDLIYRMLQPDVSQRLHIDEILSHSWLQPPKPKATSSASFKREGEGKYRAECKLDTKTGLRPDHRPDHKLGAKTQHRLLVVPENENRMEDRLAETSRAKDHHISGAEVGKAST

[15] = target: T4, Testis-specific serine/threonine-protein kinase 2 (Homo sapiens); conditions: at 1 µM
[16] = target: Casein kinase I isoform alpha (Homo sapiens) (UniProt P48729); conditions: at 0.1 µM
Sequence of Casein kinase I isoform alpha (Homo sapiens) (P48729 2-337 limits assumed): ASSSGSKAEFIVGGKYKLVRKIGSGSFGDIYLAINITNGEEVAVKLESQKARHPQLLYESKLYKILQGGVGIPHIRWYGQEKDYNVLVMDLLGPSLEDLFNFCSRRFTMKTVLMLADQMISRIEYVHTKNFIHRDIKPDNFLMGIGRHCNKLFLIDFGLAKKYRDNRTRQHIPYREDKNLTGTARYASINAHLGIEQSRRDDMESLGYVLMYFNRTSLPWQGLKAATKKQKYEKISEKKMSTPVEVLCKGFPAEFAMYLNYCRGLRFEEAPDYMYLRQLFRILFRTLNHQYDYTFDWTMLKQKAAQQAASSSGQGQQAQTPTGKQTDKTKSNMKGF

[17] = target: Casein kinase I isoform alpha (Homo sapiens) (UniProt P48729); conditions: at 1 µM
[18] = target: Casein kinase I isoform gamma-1 (Homo sapiens) (UniProt Q9HCP0); conditions: at 0.1 µM
Sequence of Casein kinase I isoform gamma-1 (Homo sapiens) (Q9HCP0 whole entry, looked up, canonical isoform): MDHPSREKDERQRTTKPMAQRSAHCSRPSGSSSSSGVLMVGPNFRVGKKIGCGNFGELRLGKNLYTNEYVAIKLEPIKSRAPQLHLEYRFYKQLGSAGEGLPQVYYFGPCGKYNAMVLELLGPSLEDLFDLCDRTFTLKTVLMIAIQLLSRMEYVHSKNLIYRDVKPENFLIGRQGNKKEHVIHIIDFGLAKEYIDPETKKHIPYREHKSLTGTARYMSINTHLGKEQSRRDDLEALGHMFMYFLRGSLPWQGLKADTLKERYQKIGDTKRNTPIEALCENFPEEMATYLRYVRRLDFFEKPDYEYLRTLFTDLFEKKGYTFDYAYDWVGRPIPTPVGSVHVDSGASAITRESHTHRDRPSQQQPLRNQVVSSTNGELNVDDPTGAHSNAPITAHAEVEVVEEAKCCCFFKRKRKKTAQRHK

[19] = target: Casein kinase I isoform gamma-1 (Homo sapiens) (UniProt Q9HCP0); conditions: at 1 µM
[20] = target: Casein kinase I isoform gamma-2 (Homo sapiens) (UniProt P78368); conditions: at 0.1 µM;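 also: values are mean inhibition figures reported as part of the GSK PKIS dataset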
Sequence of Casein kinase I isoform gamma-2 (Homo sapiens) (P78368 whole entry, looked up, canonical isoform): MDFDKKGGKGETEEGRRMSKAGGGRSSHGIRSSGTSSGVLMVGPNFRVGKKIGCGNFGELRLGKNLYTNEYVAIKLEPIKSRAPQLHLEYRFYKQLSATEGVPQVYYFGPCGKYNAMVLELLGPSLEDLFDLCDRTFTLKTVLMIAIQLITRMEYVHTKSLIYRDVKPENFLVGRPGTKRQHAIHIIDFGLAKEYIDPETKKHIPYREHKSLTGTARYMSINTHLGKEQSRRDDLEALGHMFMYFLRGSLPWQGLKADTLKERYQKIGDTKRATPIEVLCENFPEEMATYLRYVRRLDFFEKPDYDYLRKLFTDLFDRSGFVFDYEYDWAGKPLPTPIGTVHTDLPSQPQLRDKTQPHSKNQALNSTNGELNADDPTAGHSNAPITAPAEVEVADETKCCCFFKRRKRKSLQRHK

Sequence of Serine/threonine-protein kinase pim-2 (Homo sapiens) (Q9P1W9 whole entry, looked up): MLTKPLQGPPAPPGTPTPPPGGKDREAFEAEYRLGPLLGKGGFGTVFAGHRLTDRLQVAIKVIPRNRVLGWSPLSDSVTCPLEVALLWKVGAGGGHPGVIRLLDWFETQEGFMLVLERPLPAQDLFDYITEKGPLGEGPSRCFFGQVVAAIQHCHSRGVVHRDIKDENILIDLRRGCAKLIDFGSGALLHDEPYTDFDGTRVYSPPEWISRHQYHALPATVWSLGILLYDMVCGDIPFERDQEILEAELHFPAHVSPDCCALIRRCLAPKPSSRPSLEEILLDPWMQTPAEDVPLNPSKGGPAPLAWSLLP

Compound	inhibition [1]	inhibition [2]	inhibition [3]	inhibition [4]	inhibition [5]	inhibition [6]	inhibition [7]	inhibition [8]	inhibition [9]	inhibition [10]	inhibition [11]	inhibition [12]	inhibition [13]	inhibition [14]	inhibition [15]	inhibition [16]	inhibition [17]	inhibition [18]	inhibition [19]	inhibition [20]
N#Cc1ccc2c(-c3ccnc(NC4CC4)n3)c(-c3ccc(F)cc3)nn2c1	0.72%	-0.27%	-0.29%	0.61%	-0.5%	4.86%	23.5%	24.1%	68.9%	1.15%	0.07%	1.44%	-1.14%	1.07%	-0.63%	3.72%	30.1%	1.85%	4.03%	2%
CN(C)CCNC(=O)Nc1ccc(N(C)c2ccnc(Nc3ccc(CS(C)(=O)=O)cc3)n2)cc1	2.68%	-0.48%	-1.2%	1.02%	0.33%	5.41%	31.9%	8.68%	13.6%	2.12%	5.74%	2.28%	5.73%	0.57%	-1.45%	2.02%	5.94%	3.74%	4.96%	4.73%
CCS(=O)(=O)c1ccc(OC)c(Nc2ncc(-c3cccc(C(C)=O)c3)o2)c1	-0.01%	0.38%	4.79%	1.84%	2%	6.02%	15.1%	3.14%	14%	0.54%	5.54%	2.02%	5.38%	3.72%	1.57%	0.47%	2.36%	2.26%	2.79%	2.75%
COC(=O)Nc1nc2cc(Oc3ccc(NC(=O)Nc4ccccc4)cc3)ccc2[nH]1	0.64%	-0.27%	0.79%	1.73%	2.59%	1.17%	7.79%	1.28%	9.23%	-0.2%	2.25%	3.86%	4.03%	2.21%	4.11%	0.93%	2.7%	2.12%	2.12%	2.17%
Fc1cccc(COc2ccc(Nc3ncncc3C#Cc3ccccc3)cc2Cl)c1	1.48%	-0.8%	3.6%	2.08%	4.3%	3.74%	5.31%	9.03%	6.72%	5.15%	6.39%	3.55%	6.94%	2.49%	4.25%	5.09%	7.86%	4.27%	4.53%	3.09%
COc1ccc2ncn(-c3cc(O[C@H](C)c4ccccc4C(F)(F)F)c(C(N)=O)s3)c2c1	0.75%	1.24%	7.53%	-0.11%	-0.07%	-1.94%	15.9%	4.06%	5.38%	1.28%	-0.87%	1.48%	1.53%	-0.29%	0.97%	0.31%	2.23%	-1.06%	-0.1%	-0.92%
COc1c(C(N)=O)cc(-c2ccc(Cl)cc2)cc1-c1ccc(S(N)(=O)=O)cc1	-0.88%	-0.2%	0.43%	1.35%	2.31%	10.7%	16.1%	8.28%	6.93%	4.69%	3.5%	4.67%	5.11%	2.57%	2.89%	5.95%	12.6%	4.33%	6.12%	4.61%
COc1cc2c(cc1Nc1nc(Nc3cccc(F)c3C(N)=O)c3cc[nH]c3n1)N(C(=O)CN1CCN(C(C)C)CC1)CC2	0.2%	0.01%	1.84%	0.57%	1.03%	5.86%	8.52%	3.09%	0.18%	2.33%	3.05%	5.1%	31.9%	2.49%	12.4%	1.84%	11.4%	2.53%	5.76%	2.46%
COc1cccc(-n2ncc3c(N/N=C/c4ccc(C(=O)NCCN(C)C)cc4)ncnc32)c1	0.88%	0.5%	3.82%	0.76%	0.52%	18.3%	61.2%	34.6%	76%	2.76%	11.2%	1.35%	0.43%	-0.44%	-0.81%	1.58%	7.14%	2.73%	11.7%	1.5%
NS(=O)(=O)c1ccc(N/N=C2\C(=O)Nc3ccc(C(=O)NCc4ccncc4)cc32)cc1	4.93%	1.9%	8.56%	1.84%	6.01%	3.99%	19.8%	6.03%	17.1%	3.83%	44%	5.34%	20.7%	2.55%	2.67%	1.19%	2.77%	2.33%	4.19%	1.94%
Nc1nonc1-c1nc2cnccc2n1C1CC1	11.3% and 9.18%	3.94% and 4.22%	30.6% and 32.5%	0.67% and 1.06%	-0.55% and 4.15%	6.64% and 2.66%	8.35% and 5.12%	0.75% and 5.71%	5.93% and 2.36%	7.96% and 1.98%	15.3% and 9%	3.32% and 4.38%	14.5% and 17.5%	1.12% and 1.1%	-1.21% and 1.4%	6.95% and 4.09%	6.23% and 9.54%	3.2% and -1.18%	3.96% and -0.27%	1.76% and -1.82%
Nc1nccc(-c2c(-c3ccc(F)cc3)ncn2C2CCNCC2)n1	1.8% and 0.96%	0.82% and 0.07%	11% and 0.53%	-1.67% and 0.07%	-1.48% and 0.35%	-9% and 6.76%	-2.37% and 5.84%	-0.69% and 8.02%	37.4% and 47.1%	-1.45% and -0.58%	-0.8% and 3.12%	-0.43% and -0.33%	-1.08% and -1.15%	-2.53% and 0.42%	-0.67% and -0.42%	61.4% and 67%	85% and 86.4%	-1.9% and 1.36%	8.77% and 13.7%	-1.89% and 0.78%
CS(=O)(=O)CCNCc1ccoc1-c1ccc2ncnc(Nc3ccc(OCc4ccccc4)cc3)c2c1	-0.21%	0.58%	-0.84%	0.44%	0.78%	2.99%	4.48%	-0.71%	-0.59%	0.39%	-2.25%	0.51%	0.84%	1.17%	0.75%	1.49%	-0.39%	0.5%	1.25%	0.24%
